# Assay results published in PubChem BioAssay.
# Activity calls are given as the source filed them.
# Tests used:
# [1] = A549 cell viability effects, profiling panel, calcein-AM fluorescence, 48 h, basal (AID 1162); details: higher = more signal
# [2] = adipocyte viability effects, profiling panel, cell-based, 3T3-L1 adipocytes, calcein-AM fluorescence, 48 h, basal (AID 1163); details: 3T3-L1 adipocytes viability, higher = more signal
# [3] = HepG2 cell viability effects, profiling panel, calcein-AM fluorescence, 48 h, basal (AID 1164); details: higher = more signal
# [4] = MM1S cell viability effects, profiling panel, calcein-AM fluorescence, 48 h, basal (AID 1165); details: higher = more signal;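 further: viability of MM1S multiple myeloma cells under basal unstimulated conditions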
# [5] = basal RPMI8226 viability, no added stimulus, profiling panel, cell-based, calcein-AM fluorescence, 48 h, PK04 Diversity Set (AID 1166); details: RPMI8226 myeloma viability, higher = more signal;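 further: cells grown under basal conditions without added stimulus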
# [6] = basal HepG2 mitochondrial membrane potential changes, profiling panel, cell-based, JC-1 fluorescence, 24 h, 100 nL compound (AID 1167); details: higher = more signal
# [7] = basal 3T3-L1 adipocyte mitochondrial potential changes, profiling panel, cell-based, JC-1 fluorescence, 3T3-L1 adipocytes, 24 h, 100 nL compound (AID 1168); details: JC-1 mitochondrial fluorescence, higher = more signal, called active from +8 up or from −8 down
# [8] = basal RPMI8226 mitochondrial membrane potential changes, profiling panel, cell-based, JC-1 fluorescence, 24 h, 100 nL compound (AID 1169); details: RPMI8226 myeloma, JC-1 mitochondrial potential fluorescence, higher = more signal
# [9] = basal MM1S mitochondrial membrane potential changes, profiling panel, cell-based, JC-1 fluorescence, 24 h, 100 nL compound (AID 1170); details: higher = more signal
# [10] = A549 lung cancer cell viability effects, profiling panel, resazurin fluorescence, 24 h, PK04 Diversity Set (AID 1171); details: higher = more signal, called active from +8 up or from −8 down
# Further: test concentration not given here.
SMILES,z-score [1],z-score [2],z-score [3],z-score [4],z-score [5],z-score [6],z-score [7],z-score [8],z-score [9],z-score [10]
[N-]=[N+]=Nc1ccccc1[C@H]1OC(c2ccc(OCCCO)cc2)=N[C@@]1(Cc1ccccc1)C(=O)N1CCOCC1,-1.59,0.539,-1.12,-2.4,-3.94,-0.273,0.598 (inactive),-1.09,-2.67,-2.74 (inactive)
COc1cc2c(cc1O)C(c1cccs1)N(Cc1ccc([N+](=O)[O-])o1)CC2 (stereo not given),0.383,0.0975,0.859,0.647,0.174,-0.771,0.627 (inactive),-0.185,1.09,-1.63 (inactive)
C=C(CCCC)/C(=C/C[C@@H](OC(C)=O)c1cccc(OCCO)c1)c1cnc2ccccc2c1,0.238,1.3,-0.0152,-1.47,-2.31,2.23,-2 (inactive),-0.423,-0.714,0.329 (inactive)
COc1ccc([Si](C)(C)[C@H]2[C@H](CC(=O)N3CCC[C@H]3CO)O[C@@]3(C(=O)N(Cc4cccc(N5CCOC5=O)c4)c4ccccc43)[C@@H]2C)cc1,-0.0923,0.1,-0.0734,-2.19,-3,2.76,-0.0541 (inactive),-0.952,-0.0702,0.299 (inactive)
COC(=O)[C@@]1(Cc2ccc(OC)cc2)[C@H]2c3cc(C(=O)N4CCCC4)n(CCSCCO)c3C[C@H]2CN1C(=O)c1ccccc1,-0.35,0.319,-0.814,-2.68,-0.804,1.5,-1.29 (inactive),-0.689,0.168,1.57 (inactive)
O=C1NC(=O)C2C1C=CC(C(O)C1CC=CCC1)N2Nc1ccccn1 (stereo not given),-0.905,-0.635,1.06,0.0581,-0.362,-0.265,-0.147 (inactive),-0.074,-0.642,-1.44 (inactive)
C#CCN(C/C=C/c1ccccc1)[C@H](CO)c1ccccc1,-1.94,-0.27,-1.76,-2.02,-1.96,-2.74,-0.471 (inactive),-0.746,0.0614,-0.96 (inactive)
COC(=O)[C@@]1(Cc2ccc(OC)cc2)[C@H]2c3cc(C(=O)N4CCCC4)n(CCc4ccc(O)c(O)c4)c3C[C@H]2CN1C(=O)c1ccccc1,-0.393,0.609,-0.0727,-3.36,-2.19,0.923,-1.13 (inactive),-0.445,-1.13,-0.0046 (inactive)
C[N+](C)(C)CCCCCCNC(=O)[C@H]1C[C@H]2C(=O)N[C@@H](Cc3ccccc3)C(=O)N2[C@H]1c1cccc(OCCO)c1,-0.344,-1.04,-0.695,0.245,0.517,-1.25,-0.371 (inactive),-0.186,-0.545,0.568 (inactive)
CC(C)CCC[C@@H](C)[C@H]1CC[C@@]2(C)C3=C(CC[C@]12C)[C@@]1(C)CC[C@H](OC(=O)c2ccc(C(F)(F)F)nc2)C(C)(C)C1CC3 (stereo not given in full),0.351,0.806,0.717,0.18,0.79,0.726,-0.215 (inactive),0.483,-0.263,-0.0879 (inactive)
[N-]=[N+]=NCc1ccccc1[C@H]1OC(c2ccc(OCCCO)cc2)=N[C@@]1(Cc1ccccc1)C(=O)N1CCCCC1,0.562,-0.359,0.505,-0.085,-0.909,0.732,-0.677 (inactive),-0.931,-0.854,0.151 (inactive)
[N-]=[N+]=NCc1ccccc1[C@@H]1OC(c2ccc(OCCCO)cc2)=N[C@]1(CCS(=O)(=O)c1ccccc1)C(N)=O,0.338,-0.676,0.834,0.369,0.102,-1.67,-0.0551 (inactive),-0.875,-1.16,-0.174 (inactive)
[N-]=[N+]=Nc1ccccc1C[C@@]1(C(=O)N2CCCCC2)N=C(c2ccc(OCCCO)cc2)O[C@@H]1c1ccccc1N=[N+]=[N-],-0.911,0.0245,-1.7,-3.47,-4.35,-1.21,-0.923 (inactive),-1.3,-2.21,-0.797 (inactive)
C=C(CCCC)C(=O)CC[C@@H](OC(C)=O)c1ccc(CO)o1,-0.779,0.37,-0.293,0.0178,-0.878,-0.885,0.352 (inactive),0.703,-0.179,-0.0655 (inactive)
CCCC[C@@H]1C[C@H]1[C@@H](NC(=O)c1cccnc1)c1ccc(Cl)cc1,-1.01,-1.38,-0.114,-2.05,-3.56,1.06,-0.307 (inactive),-0.249,-1.62,1.56 (inactive)
CC(c1ccccc1)C(O)C1C=CC2C(=O)N(C)C(=O)C2N1NC(=O)OC(C)(C)C (stereo not given),-0.431,0.173,-0.527,-0.391,-0.347,-0.741,-0.439 (inactive),-0.104,0.772,0.866 (inactive)
CCCNC(=O)[C@@]1(Sc2ccc(C)cc2)CC(=O)N(Cc2ccccc2C(F)(F)F)[C@@H]1c1ccc(CO)cc1I,-0.567,1.12,-1.14,-2.3,-2.56,-0.453,-1.02 (inactive),-0.355,-1.78,0.821 (inactive)
O=C(CS)NCCCCCNC(=O)[C@H]1C[C@H]2C(=O)NCC(=O)N2[C@H]1c1ccc(O)cc1,0.67,0.537,-0.815,0.0607,-0.261,-0.557,0.185 (inactive),0.415,-0.167,0.847 (inactive)
CC(=O)NCCCC[C@@H]1NC(=O)[C@H]2C[C@@H](C(=O)NCCCCCNC(=O)CS)[C@@H](c3ccc(O)cc3)N2C1=O,0.489,0.102,0.0041,-1.41,0.102,0.231,-0.729 (inactive),0.698,0.612,-0.187 (inactive)
Cc1ccc(S[C@]2(C(=O)O)CC(=O)N(Cc3ccccc3C(F)(F)F)[C@@H]2c2ccc(CO)cc2I)cc1,0.0342,-0.217,-0.742,-3.22,-1.5,-1.06,-0.438 (inactive),-0.275,-1.48,0.834 (inactive)
C=C(CCCC)/C(=C/C[C@H](OC(C)=O)c1ccccc1OCCO)c1cnc2ccccc2c1,0.615,-0.466,0.0984,-3.37,-2.83,1.14,-1.26 (inactive),-0.247,-0.172,-0.344 (inactive)
C=C(CCCC)C(=O)CC[C@H](OC(=O)c1cccnc1)c1ccc(OCCO)cc1,-0.15,0.355,-0.478,-3.34,-3.28,0.697,-0.597 (inactive),-0.658,-1.44,-0.475 (inactive)
COc1cc(CO)cc(I)c1O[C@H]1C=C(C(=O)NCCO)C[C@@H](NC[C@@H]2CCCO2)[C@@H]1O,1,-0.134,0.7,0.583,0.327,0.65,0.239 (inactive),-0.18,-1.9,0.222 (inactive)
CCCC=C(CCC)[C@@H](NS(=O)(=O)c1ccc(Cl)cc1)c1ccc(C(=O)OC)cc1,-1.18,0.391,-0.845,0.48,-0.595,-1.07,-0.542 (inactive),-0.906,-0.98,0.475 (inactive)
COCCOC(=O)N1C(=O)[C@@]2(c3cc(C#CCCO)ccc31)[C@H](c1ccc(O)cc1)N1[C@H](c3ccccc3)[C@H](c3ccccc3)OC(=O)[C@H]1[C@@H]2C(=O)N1CCN(c2ncccn2)CC1,-0.858,-0.721,-0.753,-0.0852,0.248,0.0243,-1.45 (inactive),-0.139,-0.611,0.838 (inactive)
CCOC(=O)C1=CC[C@H]2C(=O)N(c3ccccc3)C(=O)[C@@H]12,-0.538,-0.405,0.229,-0.472,0.217,-1.8,-1.28 (inactive),-0.00668,0.371,0.396 (inactive)
C[C@H]1C2[C@H](Cc3ccccc3)NC(=O)[C@]23C(=O)NCC(=O)N2CCC[C@H]2C(=O)NC/C=C/CCC/C=C/C3[C@@H]2O[C@]12C (stereo not given in full),0.776,1.42,-0.39,-0.37,-0.682,0.624,0.244 (inactive),-0.877,1.41,-1.46 (inactive)
CCOC(=O)C1=CCC(c2ccc(F)cc2)N(S(=O)(=O)c2ccc(C)cc2)C1 (stereo not given),-1.02,-1.12,-0.444,-0.434,-1.5,-0.717,-1.01 (inactive),0.641,-1.66,-0.0491 (inactive)
C=CC[C@]1(C(=O)NCc2ccccc2)N=C(c2ccc(OCCCO)cc2)O[C@H]1c1ccccc1CN=[N+]=[N-],-0.774,0.0129,0.22,-1.28,-1.81,0.24,-0.889 (inactive),-0.787,0.407,0.668 (inactive)
CCOC(=O)C1=C[C@@H](C(C)C)N(S(=O)(=O)c2ccc(C)cc2)[C@H]1c1ccccc1F,-1.2,0.0139,-0.972,-0.463,-1.08,0.175,0.227 (inactive),-0.128,-0.581,1.76 (inactive)
